tim23-1 inh: tim23-1 yeast growth inhibition. S. cerevisiae tim23-1 growth, BacTiter-Glo luminescence, 24 h. inhibition, % at 20 µM. 1.3% of 330,000 active;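 active means growth inhibition of the mutant yeast at or above 50%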;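 further: temperature-sensitive mutant grown at 25 °C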
NALP1 yeast inh: NALP1 inhibition. S. cerevisiae NALP1/ASC/caspase-1 growth, X-gal OD620, 72 h. inhibition, % at 10 µM. 0.61% of 280,000 active; in the data active means inhibition mostly above about 24%, no sharp cut-off; inactive means mostly below about 32%
TIM10 inh: TIM10 yeast growth inhibition; S. cerevisiae TIM10 strain growth, BacTiter-Glo luminescence, 24 h; inhibition, % at 10 µM; 1.4% of 330,000 active;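 active means inhibition of 40% or more at the single tested concentration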;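 further: wild-type TIM10 isogenic control strain grown at permissive 25 °C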
tim10-1 inh: tim10-1 yeast growth inhibition. S. cerevisiae tim10-1 ts strain growth, BacTiter-Glo, 24 h. inhibition, % at 20 µM. 2.2% of 330,000 active;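 active means inhibition of at least 40%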;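 further: mutant grown at 25 °C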
NLRP3 yeast inh: inhibitors of NALP3 inflammasome in yeast. Yeast reconstituted NLRP3/ASC/caspase-1, beta-gal luminescence, 24 h. inhibition, % at 10 µM. 0.39% of 330,000 active. AID 2825;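 active means inhibition of 50% or more; inactive means inhibition below 50%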
tim10-1 conf: confirmation of tim10-1 mutant yeast growth inhibitors. inhibition, % at 20 µM. shares compounds with tim10-1 inh. S. cerevisiae tim10-1 ts strain growth, BacTiter-Glo, 24 h. 56% of 7,400 active;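 active means inhibition of yeast growth at or above a set limit in either of two repeat tests at 20 µM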;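 further: tim10-1 mutant grown at permissive 25 °C to find synthetic lethal compounds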
Of the large screens only hits and unclear results are named; the others gave an inactive call (follow-up assays come after a bar, where shown). Compounds with a hit are over-represented: about 4% of the library has one in this group of screens.

COC(=O)c1cc(NC(=O)C2CC(=O)NC(=NCc3ccc(OC)cc3)S2)cc(C(=O)OC)c1 (stereo not given)	none
N#Cc1ccc(N2Cc3ccccc3C2=NC(=O)c2cccs2)cc1	tim10-1 inh 51 | tim10-1 conf 39
Cc1ccc(C(=O)NC(=O)OCCn2c(C)cnc2[N+](=O)[O-])cc1	none
O/N=C1\CCCc2c1nc(-c1ccccc1F)n2O	none (no result: NALP1 yeast inh)
COc1ccccc1N1CCN(S(=O)(=O)c2ccc3c(c2)NC(=O)C(C)S3)CC1 (stereo not given)	tim10-1 inh 43 | tim10-1 conf inactive
Cc1ccc(S(=O)(=O)N(C)CC(=O)N2CCN(Cc3ccccc3)CC2)cc1	tim10-1 inh 46.6 | tim10-1 conf inactive
CCCOC(=O)c1ccc(NS(=O)(=O)c2cccs2)cc1	tim10-1 inh 53.8 | tim10-1 conf 35.0
CCc1ccccc1Nc1nn2c(=O)c3ccc(C(=O)NCc4ccccn4)cc3nc2s1	none
O=C(Nc1ccc(F)cc1)c1cc(S(=O)(=O)N2CCCCC2)ccc1F	tim10-1 inh 42.3 | tim10-1 conf inactive
CCOC(=O)C1=C(C)N(CCCC(=O)O)C(=O)NC1c1ccccc1Cl (stereo not given)	none (no result: NALP1 yeast inh)
Cc1ccc(C(C)C)c(OCC(=O)Nc2sc3c(c2C#N)CC(C)(C)NC3(C)C)c1	none
O=C1CC(Sc2nnc(-c3ccccc3)o2)C(=O)N1c1ccccc1 (stereo not given)	tim10-1 inh 51 | tim10-1 conf 51
COc1ccc(-c2oc3cccnc3c2/C=C/c2ccc(OC)c(OC)c2)cc1	tim10-1 inh 41.1 | tim10-1 conf inactive
COc1ccc(-c2c(C)nn3c(NC4CCCC4)cc(C)nc23)cc1OC	tim10-1 inh 44 | tim10-1 conf inactive
COc1ccc(OC)c(NC(=O)CSc2nc3n[nH]c(C)c3c(=N)n2-c2cccc(Cl)c2C)c1	tim10-1 inh 42.6 | tim10-1 conf inactive
CCc1ccc(C(=O)c2oc3nc(C)cc(C)c3c2N)cc1	tim10-1 inh 44.5 | tim10-1 conf 32.8
CN(C)CCCN(C(=O)c1ccc(S(=O)(=O)N(C)Cc2ccccc2)cc1)c1nc2cc3c(cc2s1)OCO3	none
O=C(COC(=O)CNC(=O)c1ccccc1)Nc1nc(-c2ccccc2)cs1	none
COc1ccccc1NC(=O)c1ccc(S(=O)(=O)N2CCCC(C)C2)cc1 (stereo not given)	none
Cc1cccc2c(SCC(=O)NCC3CCCO3)nc(-c3ccc(F)cc3)nc12 (stereo not given)	none
Cc1cc(OCC(=O)Nc2sc3c(c2C#N)CC(C)(C)NC3(C)C)c(C(C)C)cc1Cl	tim10-1 inh 47 | tim10-1 conf inactive
CSc1ccccc1OCc1cc(C(=O)N2CCC(Oc3cccnc3)CC2)no1	tim10-1 inh 43 | tim10-1 conf 37
COc1ccc(/C=N/Nc2nc(-c3cccnc3)nc3ccccc23)cc1OC	none
COc1cnc(-c2ccccn2)nc1Sc1ccc(C)cc1	tim10-1 inh 44 | tim10-1 conf inactive
Cc1ccc(C)c(NC(=S)NNC(=O)c2cc3c(s2)CCC(C)C3)c1 (stereo not given)	tim10-1 inh 44.1 | tim10-1 conf 33.7
O=Cc1ccc2ccc3cccnc3c2n1	tim10-1 inh 42 | tim10-1 conf inactive
Cc1ccc(/C=N/n2c(C)nc3ccccc3c2=O)o1	none
Cc1ccc(C(C)NC(=O)COC(=O)C2=COCCO2)cc1C (stereo not given)	none (no result: NALP1 yeast inh)
O=c1ccc(Cl)nn1-c1ccccc1	none (no result: NALP1 yeast inh)
CCc1ccc(OC)c(-c2csc(N)n2)c1	none
O=C(CN1CCN(c2nc(-c3ccc(F)cc3)cs2)CC1)Nc1ccc2c(c1)OCO2	tim10-1 inh 45.7 | tim10-1 conf inactive
CC(=O)NCCc1nc2ccccc2n1Cc1cccc(C)c1	none (no result: NALP1 yeast inh)
N/C(Cc1cccs1)=N\OC(=O)COc1ccc(Cl)cc1Cl	tim10-1 inh 49 | tim10-1 conf 52
O=C(CSc1nc2ccccc2c(=O)n1-c1ccc(F)cc1F)c1c[nH]c2ccccc12	none
CCN(c1nc(C)cc(OC)n1)S(=O)(=O)c1ccccc1	tim10-1 inh 40 | tim10-1 conf inactive
CN1CCN(C2=C(NS(=O)(=O)c3cccs3)C(=O)c3ccccc3C2=O)CC1	none (no result: NALP1 yeast inh)
Cc1cccc(C)c1OCC(=O)N=Nc1c(O)[nH]c2ccc(Br)cc12	tim10-1 inh 52.5 | tim10-1 conf 34.6
CC(C)CC(=O)NC(=S)N(Cc1ccccc1)Cc1ccccc1	none
COc1cc(CC(=O)N(CC(C)C)C2CCS(=O)(=O)C2)cc(OC)c1OC (stereo not given)	none (no result: NALP1 yeast inh)
Cc1ccc(-n2c(Cc3cccn3C)nnc2SCC(=O)N2CCc3ccccc32)cc1	tim10-1 inh 42.6 | tim10-1 conf inactive
COc1cccc2c1nc(C)c1cc(C)oc12	none
O=C(c1cc2c(s1)CCCC2)N1CCN(S(=O)(=O)c2ccccc2C(F)(F)F)CC1	tim10-1 inh 41 | tim10-1 conf inactive
O=C(CN1C(=O)c2ccccc2S1(=O)=O)Nc1ccc(S(=O)(=O)Nc2ncccn2)cc1	none (no result: NALP1 yeast inh)
Cc1ccccc1OCC(=O)N(Cc1nc(-c2ccccc2)no1)C(C)C	none
Cc1ccc(NC(=S)NNC(=O)CSc2nc3ccccc3c(=O)n2-c2ccc(C)cc2)cc1	tim10-1 inh 57.1 | tim10-1 conf 33.9
Cc1nn(C(C)(C)C)c(OC(=O)c2ccc3c(c2)OCO3)c1S(=O)(=O)c1ccccc1	tim10-1 inh 45.5 | tim10-1 conf 35.0
CC(=O)NC1=NC(=O)/C(=C/c2cn(C(C)=O)nc2-c2ccccc2)S1	none
O=C(NCc1ccc2c(c1)OCO2)NC12CC3CC(CC(C3)C1)C2	tim10-1 inh 41 | tim10-1 conf 30
O=C(N/N=C/c1ccccc1O)c1cc(=O)[nH]c2ccccc12	none
Cc1ccc(N/C(=N/S(=O)(=O)c2cccs2)c2ccccc2)c(C)c1	tim10-1 inh 46.4 | tim10-1 conf inactive
Cc1c(C(=O)NCc2ccc3c(c2)cc(C)n3C)cccc1[N+](=O)[O-]	none
Clc1ccc(-c2nc(C3CCCCC3)no2)cc1	none
Cc1cc(C)cc(N2C(=O)CC(Sc3ccccc3C(=O)O)C2=O)c1 (stereo not given)	none
COC(=O)C1=C(C(=O)OC)[C@@H]2N(Cc3ccccc3)c3ccccc3[C@@]23C[C@@H](C(=O)OC)N(C(=O)c2cccs2)C3=N1	tim10-1 inh 42.4 (no result: NALP1 yeast inh) | tim10-1 conf inactive
CN(C)C(=O)c1ccc(NC(=O)CN2CCc3cc4c(cc3C2)OCCCO4)cc1	none
CCOc1ccc(N2C(=O)CC(NCCNc3ccc([N+](=O)[O-])cn3)C2=O)cc1 (stereo not given)	tim10-1 inh 53.2 | tim10-1 conf 28.5
CC(=O)Oc1ccc(/C=N/NS(=O)(=O)c2ccccc2)cc1	tim10-1 inh 44 | tim10-1 conf 44
COC(=O)C1(CC2CC(c3ccncc3)=NO2)CCN(C(=O)OC(C)(C)C)CC1 (stereo not given)	none (no result: NALP1 yeast inh)
CCCOc1ccc(C(=O)NNC(=S)NC(=O)c2cc(-c3ccccc3)nc3ccccc23)cc1	tim10-1 inh 45 | tim10-1 conf 38

Screening data (PubChem BioAssay)
